According to the supplement of paper PMC11732987, “Enantioselective OTUD7B fragment discovery through chemoproteomics screening and high-throughput optimisation” (Communications Chemistry, 2025):

What was measured:
Experiment in all cases: log2 ratio of Biotin-Ahx-Ub-VS probe labelling (fragment/DMSO); higher = less target engagement (more negative = stronger competition), active = hit call of the paper (q ≤ 0.05, log2 ratio ≤ -1)
Conditions in all cases: compound concentration: 200 uM; treatment time: 3 h
[1] = target: USP16 (UniProt Q9Y5T5)
Outline: (§1)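 Global-median-normalised Spectronaut label-free quantities were compared by unpaired t-test, and values are average log2 ratios of fragment over vehicle. Only proteins with ≥2 unique peptides were used. HEK293T lysate (495 µg per sample) was treated in triplicate with fragment at 200 µM or vehicle for 3 h and then with Biotin-Ahx-Ub-VS at 0.5 µM final for 1 h. Labelled DUBs were then NeutrAvidin-enriched, digested with LysC and trypsin, and run by diaPASEF LC-MS/MS.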

[2] = target: T1, USP19 (UniProt O94966)
T1 sequence (whole entry): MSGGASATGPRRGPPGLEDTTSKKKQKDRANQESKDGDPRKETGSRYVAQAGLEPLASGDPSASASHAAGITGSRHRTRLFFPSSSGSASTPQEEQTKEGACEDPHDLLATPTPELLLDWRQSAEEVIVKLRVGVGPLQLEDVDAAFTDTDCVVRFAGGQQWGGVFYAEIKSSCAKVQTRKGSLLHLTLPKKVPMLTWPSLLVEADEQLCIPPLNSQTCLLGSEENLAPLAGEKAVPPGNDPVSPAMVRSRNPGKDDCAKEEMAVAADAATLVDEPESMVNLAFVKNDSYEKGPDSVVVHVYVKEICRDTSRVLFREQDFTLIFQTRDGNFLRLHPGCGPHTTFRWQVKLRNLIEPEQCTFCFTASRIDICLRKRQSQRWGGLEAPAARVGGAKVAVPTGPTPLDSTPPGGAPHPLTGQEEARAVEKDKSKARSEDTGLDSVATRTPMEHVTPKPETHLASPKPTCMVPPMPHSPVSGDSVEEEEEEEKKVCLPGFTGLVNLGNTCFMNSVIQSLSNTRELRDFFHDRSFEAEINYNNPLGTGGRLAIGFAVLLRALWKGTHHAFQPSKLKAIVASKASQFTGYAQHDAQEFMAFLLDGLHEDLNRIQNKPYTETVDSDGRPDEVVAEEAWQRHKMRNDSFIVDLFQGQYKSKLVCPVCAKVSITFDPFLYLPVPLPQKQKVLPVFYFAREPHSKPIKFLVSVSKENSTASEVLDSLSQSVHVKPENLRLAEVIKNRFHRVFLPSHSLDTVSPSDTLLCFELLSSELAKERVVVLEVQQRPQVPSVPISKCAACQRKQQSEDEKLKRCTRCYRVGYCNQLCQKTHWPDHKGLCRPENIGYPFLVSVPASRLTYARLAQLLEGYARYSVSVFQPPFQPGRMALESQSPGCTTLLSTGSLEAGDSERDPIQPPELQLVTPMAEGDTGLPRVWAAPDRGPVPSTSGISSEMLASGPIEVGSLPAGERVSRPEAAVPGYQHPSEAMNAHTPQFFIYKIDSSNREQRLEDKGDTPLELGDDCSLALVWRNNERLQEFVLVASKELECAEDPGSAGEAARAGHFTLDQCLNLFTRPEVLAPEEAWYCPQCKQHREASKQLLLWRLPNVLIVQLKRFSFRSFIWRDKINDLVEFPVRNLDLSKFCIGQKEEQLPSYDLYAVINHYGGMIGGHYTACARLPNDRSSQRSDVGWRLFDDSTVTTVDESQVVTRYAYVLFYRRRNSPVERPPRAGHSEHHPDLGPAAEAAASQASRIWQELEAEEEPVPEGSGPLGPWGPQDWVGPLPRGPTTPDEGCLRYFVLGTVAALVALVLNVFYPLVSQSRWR
Outline: as §1

[3] = target: USP24 (UniProt Q9UPU5)
Outline: as §1

[4] = target: T2, USP25 (UniProt Q9UHP3)
T2 sequence (whole entry): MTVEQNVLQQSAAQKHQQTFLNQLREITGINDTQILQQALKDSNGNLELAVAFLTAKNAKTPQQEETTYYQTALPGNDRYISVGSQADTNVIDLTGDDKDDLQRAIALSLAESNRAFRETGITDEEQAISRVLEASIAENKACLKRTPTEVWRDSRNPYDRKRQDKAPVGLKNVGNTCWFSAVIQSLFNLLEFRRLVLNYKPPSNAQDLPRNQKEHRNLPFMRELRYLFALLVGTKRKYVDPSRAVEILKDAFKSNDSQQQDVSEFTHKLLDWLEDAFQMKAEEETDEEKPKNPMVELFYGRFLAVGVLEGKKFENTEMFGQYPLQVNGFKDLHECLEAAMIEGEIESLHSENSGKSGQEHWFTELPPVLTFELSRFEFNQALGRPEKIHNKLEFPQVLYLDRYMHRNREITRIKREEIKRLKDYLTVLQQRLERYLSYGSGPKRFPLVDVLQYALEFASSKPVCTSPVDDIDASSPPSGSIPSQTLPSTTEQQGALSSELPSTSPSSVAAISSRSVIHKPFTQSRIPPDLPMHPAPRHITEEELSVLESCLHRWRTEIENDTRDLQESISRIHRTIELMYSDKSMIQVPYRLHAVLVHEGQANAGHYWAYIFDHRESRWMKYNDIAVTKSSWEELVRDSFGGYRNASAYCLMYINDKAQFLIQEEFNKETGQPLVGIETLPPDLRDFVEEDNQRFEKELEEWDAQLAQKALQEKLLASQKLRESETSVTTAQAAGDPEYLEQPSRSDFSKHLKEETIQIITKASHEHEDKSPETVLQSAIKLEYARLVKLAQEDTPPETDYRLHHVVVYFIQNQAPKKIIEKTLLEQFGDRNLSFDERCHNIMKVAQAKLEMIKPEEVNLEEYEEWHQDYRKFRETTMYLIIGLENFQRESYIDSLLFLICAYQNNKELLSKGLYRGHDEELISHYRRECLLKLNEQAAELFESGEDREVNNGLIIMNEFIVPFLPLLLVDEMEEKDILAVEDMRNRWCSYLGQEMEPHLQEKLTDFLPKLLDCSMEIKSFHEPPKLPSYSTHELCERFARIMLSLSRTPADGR
Outline: as §1

[5] = target: T3, USP28 (UniProt Q96RU2)
T3 sequence (whole entry): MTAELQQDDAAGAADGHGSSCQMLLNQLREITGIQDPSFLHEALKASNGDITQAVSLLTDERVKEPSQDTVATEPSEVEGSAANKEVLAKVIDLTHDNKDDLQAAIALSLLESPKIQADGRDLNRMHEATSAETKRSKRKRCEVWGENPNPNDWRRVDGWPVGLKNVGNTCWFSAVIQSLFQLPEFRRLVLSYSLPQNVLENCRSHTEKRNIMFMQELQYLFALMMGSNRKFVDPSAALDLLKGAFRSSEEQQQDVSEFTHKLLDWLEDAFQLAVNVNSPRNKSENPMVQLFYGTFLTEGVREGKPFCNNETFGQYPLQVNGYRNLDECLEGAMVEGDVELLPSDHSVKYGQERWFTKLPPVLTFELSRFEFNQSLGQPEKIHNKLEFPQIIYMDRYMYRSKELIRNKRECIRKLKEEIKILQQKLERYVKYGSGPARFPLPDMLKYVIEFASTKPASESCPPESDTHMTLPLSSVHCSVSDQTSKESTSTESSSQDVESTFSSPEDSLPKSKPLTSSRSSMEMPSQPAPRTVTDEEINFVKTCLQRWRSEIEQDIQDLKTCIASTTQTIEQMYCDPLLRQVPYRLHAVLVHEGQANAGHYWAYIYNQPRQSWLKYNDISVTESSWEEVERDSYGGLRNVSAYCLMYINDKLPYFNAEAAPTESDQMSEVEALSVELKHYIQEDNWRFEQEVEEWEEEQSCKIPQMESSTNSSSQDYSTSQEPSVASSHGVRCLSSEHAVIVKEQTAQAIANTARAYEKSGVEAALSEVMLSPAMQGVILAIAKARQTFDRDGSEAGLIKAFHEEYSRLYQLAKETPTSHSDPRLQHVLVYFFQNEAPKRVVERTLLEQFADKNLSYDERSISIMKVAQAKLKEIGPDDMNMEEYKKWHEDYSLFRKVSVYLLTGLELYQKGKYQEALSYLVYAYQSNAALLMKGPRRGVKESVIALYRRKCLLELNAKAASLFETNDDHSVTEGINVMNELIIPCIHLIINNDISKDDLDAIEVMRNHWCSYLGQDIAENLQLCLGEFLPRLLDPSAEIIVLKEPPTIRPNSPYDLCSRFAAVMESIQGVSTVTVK
Outline: as §1

Measured: log2 ratio of Biotin-Ahx-Ub-VS probe labelling

USP16, sequence (Q9Y5T5 whole entry, looked up, the tested form may be a part): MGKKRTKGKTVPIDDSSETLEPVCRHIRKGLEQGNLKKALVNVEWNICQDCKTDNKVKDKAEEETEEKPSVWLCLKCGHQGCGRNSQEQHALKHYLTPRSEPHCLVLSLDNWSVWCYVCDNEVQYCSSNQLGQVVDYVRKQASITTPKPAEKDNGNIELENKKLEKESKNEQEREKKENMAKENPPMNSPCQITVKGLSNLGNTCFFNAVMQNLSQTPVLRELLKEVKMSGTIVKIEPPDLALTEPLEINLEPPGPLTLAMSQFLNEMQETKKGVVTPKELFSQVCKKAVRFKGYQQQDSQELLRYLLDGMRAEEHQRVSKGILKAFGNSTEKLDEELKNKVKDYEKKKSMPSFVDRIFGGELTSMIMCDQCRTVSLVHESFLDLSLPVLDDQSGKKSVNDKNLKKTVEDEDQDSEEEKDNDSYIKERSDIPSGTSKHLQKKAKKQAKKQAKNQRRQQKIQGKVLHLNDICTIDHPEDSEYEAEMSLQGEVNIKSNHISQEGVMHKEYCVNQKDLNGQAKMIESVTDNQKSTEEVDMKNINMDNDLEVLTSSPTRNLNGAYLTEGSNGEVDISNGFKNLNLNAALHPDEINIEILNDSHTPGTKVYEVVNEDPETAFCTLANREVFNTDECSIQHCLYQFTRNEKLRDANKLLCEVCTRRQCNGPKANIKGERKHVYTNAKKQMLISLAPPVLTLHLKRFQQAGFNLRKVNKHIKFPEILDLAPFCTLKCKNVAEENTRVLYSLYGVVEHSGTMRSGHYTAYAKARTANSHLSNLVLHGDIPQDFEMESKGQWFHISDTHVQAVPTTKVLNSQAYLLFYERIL
USP24, sequence (Q9UPU5 whole entry): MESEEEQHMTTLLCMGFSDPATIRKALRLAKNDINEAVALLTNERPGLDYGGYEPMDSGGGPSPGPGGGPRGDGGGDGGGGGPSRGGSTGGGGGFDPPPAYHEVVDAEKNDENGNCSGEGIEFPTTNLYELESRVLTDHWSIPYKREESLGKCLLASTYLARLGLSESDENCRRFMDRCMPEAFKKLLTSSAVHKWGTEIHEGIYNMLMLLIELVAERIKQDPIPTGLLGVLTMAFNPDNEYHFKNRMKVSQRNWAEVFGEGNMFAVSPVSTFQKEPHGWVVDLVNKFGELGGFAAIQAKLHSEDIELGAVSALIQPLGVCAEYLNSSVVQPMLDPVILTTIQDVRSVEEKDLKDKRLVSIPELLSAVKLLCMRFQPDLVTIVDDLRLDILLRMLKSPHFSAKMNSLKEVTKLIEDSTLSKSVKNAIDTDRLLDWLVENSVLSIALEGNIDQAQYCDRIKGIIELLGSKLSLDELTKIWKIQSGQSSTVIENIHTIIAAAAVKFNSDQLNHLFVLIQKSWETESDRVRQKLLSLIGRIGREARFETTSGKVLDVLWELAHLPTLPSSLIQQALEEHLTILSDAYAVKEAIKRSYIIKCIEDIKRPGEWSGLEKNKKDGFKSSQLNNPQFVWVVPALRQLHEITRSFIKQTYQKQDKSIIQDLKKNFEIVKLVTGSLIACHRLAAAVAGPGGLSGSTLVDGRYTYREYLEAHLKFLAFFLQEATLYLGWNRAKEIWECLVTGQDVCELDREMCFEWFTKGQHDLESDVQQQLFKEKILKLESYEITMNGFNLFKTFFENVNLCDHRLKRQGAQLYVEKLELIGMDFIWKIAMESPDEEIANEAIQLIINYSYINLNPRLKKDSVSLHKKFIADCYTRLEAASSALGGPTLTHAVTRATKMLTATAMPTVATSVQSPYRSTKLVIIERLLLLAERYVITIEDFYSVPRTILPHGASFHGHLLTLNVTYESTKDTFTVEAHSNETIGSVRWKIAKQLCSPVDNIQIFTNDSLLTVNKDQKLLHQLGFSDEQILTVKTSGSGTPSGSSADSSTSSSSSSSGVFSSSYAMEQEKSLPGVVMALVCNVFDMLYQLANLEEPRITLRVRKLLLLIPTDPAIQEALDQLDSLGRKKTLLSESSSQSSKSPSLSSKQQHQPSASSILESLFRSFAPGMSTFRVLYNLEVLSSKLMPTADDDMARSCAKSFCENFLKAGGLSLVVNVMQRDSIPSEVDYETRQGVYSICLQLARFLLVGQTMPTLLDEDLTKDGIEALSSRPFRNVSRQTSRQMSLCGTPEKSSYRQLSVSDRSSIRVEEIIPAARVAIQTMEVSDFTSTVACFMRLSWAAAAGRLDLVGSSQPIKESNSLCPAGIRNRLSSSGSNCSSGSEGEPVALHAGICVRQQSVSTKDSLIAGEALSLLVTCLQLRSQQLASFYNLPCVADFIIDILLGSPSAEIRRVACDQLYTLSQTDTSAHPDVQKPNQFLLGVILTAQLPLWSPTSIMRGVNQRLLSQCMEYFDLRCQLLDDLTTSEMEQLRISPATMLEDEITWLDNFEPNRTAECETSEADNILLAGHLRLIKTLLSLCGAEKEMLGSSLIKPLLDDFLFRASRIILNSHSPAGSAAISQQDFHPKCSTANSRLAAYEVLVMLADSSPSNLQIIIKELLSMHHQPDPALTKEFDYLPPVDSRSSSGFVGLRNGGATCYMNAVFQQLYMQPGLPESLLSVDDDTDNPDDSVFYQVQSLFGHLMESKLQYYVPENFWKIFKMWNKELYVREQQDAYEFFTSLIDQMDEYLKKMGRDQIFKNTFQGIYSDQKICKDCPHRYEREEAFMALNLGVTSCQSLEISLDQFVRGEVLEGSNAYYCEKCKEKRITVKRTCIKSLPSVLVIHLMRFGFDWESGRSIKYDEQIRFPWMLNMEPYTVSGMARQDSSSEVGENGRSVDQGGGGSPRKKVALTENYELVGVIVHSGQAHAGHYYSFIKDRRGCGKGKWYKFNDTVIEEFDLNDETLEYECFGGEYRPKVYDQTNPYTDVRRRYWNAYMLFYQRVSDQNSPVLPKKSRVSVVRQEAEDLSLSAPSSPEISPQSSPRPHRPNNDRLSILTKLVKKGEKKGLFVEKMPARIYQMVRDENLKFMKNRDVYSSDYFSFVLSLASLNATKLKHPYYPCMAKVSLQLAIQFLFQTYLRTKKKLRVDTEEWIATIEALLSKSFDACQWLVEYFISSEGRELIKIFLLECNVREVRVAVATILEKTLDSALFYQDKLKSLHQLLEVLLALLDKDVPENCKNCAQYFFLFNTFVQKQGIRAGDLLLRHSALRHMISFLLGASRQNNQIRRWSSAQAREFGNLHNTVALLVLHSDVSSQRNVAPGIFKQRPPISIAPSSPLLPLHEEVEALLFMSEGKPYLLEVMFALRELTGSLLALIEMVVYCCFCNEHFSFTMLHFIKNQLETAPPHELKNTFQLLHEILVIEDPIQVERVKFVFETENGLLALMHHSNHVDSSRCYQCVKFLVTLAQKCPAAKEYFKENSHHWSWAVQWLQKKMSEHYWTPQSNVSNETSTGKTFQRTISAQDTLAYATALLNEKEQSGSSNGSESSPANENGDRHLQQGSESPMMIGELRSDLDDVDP

CCN(Cc1ccc(C#N)cc1F)C(=O)CCl
inactive: [1] 0.17 | [2] -0.28 | [3] -0.741 | [4] -0.659 | [5] -0.624
